Positions count from the first letter of the chain named. Names and notes keep the numbering of the source.
B1: 14 (nucleosome)
DNA 1: ATCCTGGAGAATCCCGTCAAGGCCACCGCTCAATTGGTCGTAGACAGCTCTAGCACCGCTTAAACGCACGTACGCGCTGTCCCCCGCGTTTTAACCGCCAAGGGGATTACTCCCTAGTCTCCAGGCACGTGTCAGATATATACATCCTGTGAT
DNA 2: ATCACAGGATGTATATATCTGACACGTGCCTGGAGACTAGGGAGTAATCCCCTTGGCGGTTAAAACGCGGGGGACAGCGCGTACGTGCGTTTAAGCGGTGCTAGAGCTGTCTACGACCAATTGAGCGGTGGCCTTGACGGGATTCTCCAGGAT
modifications: reconstituted with mouse histones H2A, H2B, H3.3 and H4
B2: 115 (nucleosome)
DNA 1: ATCCTGGAGAATCCCGGTGCCGAGGCCGCTCAATTGGTCGTAGACAGCTCTAGCACCGCTTAAACGCACGTACGCGCTGTCCCCCGCGTTTTAACCGCCAAGGGGATTACTCCCTAGTCAAGGCCAACGTGTCAGATATATACATCCTGTGAT
DNA 2: ATCACAGGATGTATATATCTGACACGTTGGCCTTGACTAGGGAGTAATCCCCTTGGCGGTTAAAACGCGGGGGACAGCGCGTACGTGCGTTTAAGCGGTGCTAGAGCTGTCTACGACCAATTGAGCGGCCTCGGCACCGGGATTCTCCAGGAT
modifications: reconstituted with mouse histones H2A, H2B, H3.3 and H4
B3: 117 (nucleosome)
DNA 1: B2 DNA 1 with A120T, A121C, G122A, G123A, C124G, C125G, A126C, A127C, C128A
DNA 2: B2 DNA 2 with G26T, T27G, T28G, G29C, G30C, C31T, C32T, T33G, T34A
modifications: reconstituted with mouse histones H2A, H2B, H3.3 and H4
B4: 119 (nucleosome)
DNA 1: B2 DNA 1 with A120T, A121C, G122T, G123C, C124A, C125A, A126G, A127G, G129C, T130A
DNA 2: B2 DNA 2 with A24T, C25G, T27C, T28C, G29T, G30T, C31G, C32A, T33G, T34A
modifications: reconstituted with mouse histones H2A, H2B, H3.3 and H4
B5: 120 (nucleosome)
DNA 1: B2 DNA 1 with A120T, A121C, G122C, G123T, C125A, A127G, C128G, G129C, T130C, G131A
DNA 2: B2 DNA 2 with C23T, A24G, C25G, G26C, T27C, G29T, C31A, C32G, T33G, T34A
modifications: reconstituted with mouse histones H2A, H2B, H3.3 and H4
B6: 121 (nucleosome)
DNA 1: B2 DNA 1 with A120T, A121C, G122C, G123A, C124T, C128G, T130C, G131C, T132A
DNA 2: B2 DNA 2 with A22T, C23G, A24G, G26C, G30A, C31T, C32G, T33G, T34A
modifications: reconstituted with mouse histones H2A, H2B, H3.3 and H4
B7: 122 (nucleosome)
DNA 1: ATCCTGGAGAATCCCGGTGCCGAGGCCGCTCAATTGGTCGTAGACAGCTCTAGCACCGCTTAAACGCACGTACGCGCTGTCCCCCGCGTTTTAACCGCCAAGGGGATTACTCCCTAGTCTCCAGTCAAGGCCAAGATATATACATCCTGTGAT
DNA 2: ATCACAGGATGTATATATCTTGGCCTTGACTGGAGACTAGGGAGTAATCCCCTTGGCGGTTAAAACGCGGGGGACAGCGCGTACGTGCGTTTAAGCGGTGCTAGAGCTGTCTACGACCAATTGAGCGGCCTCGGCACCGGGATTCTCCAGGAT
modifications: reconstituted with mouse histones H2A, H2B, H3.3 and H4
B8: 125 (nucleosome)
DNA 1: B7 DNA 1 with T125G, A128T, G129C, G130A, C131A, C132G, A133G, A134C, G135C
DNA 2: B7 DNA 2 with C19G, T20G, T21C, G22C, G23T, C24T, C25G, T26A, A29C
modifications: reconstituted with mouse histones H2A, H2B, H3.3 and H4
B9: 123 (nucleosome)
DNA 1: B7 DNA 1 with T125G, C126T, A127C, G129A, C131G, A133C
DNA 2: B7 DNA 2 with T21G, G23C, C25T, T27G, G28A, A29C
modifications: reconstituted with mouse histones H2A, H2B, H3.3 and H4
B10: 124 (nucleosome)
DNA 1: B7 DNA 1 with T125G, A127T, A128C, G129A, G130A, C131G, C132G, A133C, A134C, G135A
DNA 2: B7 DNA 2 with C19T, T20G, T21G, G22C, G23C, C24T, C25T, T26G, T27A, A29C
modifications: reconstituted with mouse histones H2A, H2B, H3.3 and H4
B11: 126 (nucleosome)
DNA 1: ATCCTGGAGAATCCCGGTGCCGAGGCCGCTCAATTGGTCGTAGACAGCTCTAGCACCGCTTAAACGCACGTACGCGCTGTCCCCCGCGTTTTAACCGCCAAGGGGATTACTCCCTAGTCTCCAGGCACTCAAGGCCAATATACATCCTGTGAT
DNA 2: ATCACAGGATGTATATTGGCCTTGAGTGCCTGGAGACTAGGGAGTAATCCCCTTGGCGGTTAAAACGCGGGGGACAGCGCGTACGTGCGTTTAAGCGGTGCTAGAGCTGTCTACGACCAATTGAGCGGCCTCGGCACCGGGATTCTCCAGGAT
modifications: reconstituted with mouse histones H2A, H2B, H3.3 and H4
B12: 113 (nucleosome)
DNA 1: ATCCTGGAGAATCCCGGTGCCGAGGCCGCTCAATTGGTCGTAGACAGCTCTAGCACCGCTTAAACGCACGTACGCGCTGTCCCCCGCGTTTTAACCGCCAAGGGGATTACTCCCTTCAAGGCCAGCACGTGTCAGATATATACATCCTGTGAT
DNA 2: ATCACAGGATGTATATATCTGACACGTGCTGGCCTTGAAGGGAGTAATCCCCTTGGCGGTTAAAACGCGGGGGACAGCGCGTACGTGCGTTTAAGCGGTGCTAGAGCTGTCTACGACCAATTGAGCGGCCTCGGCACCGGGATTCTCCAGGAT
modifications: reconstituted with mouse histones H2A, H2B, H3.3 and H4
B13: 114 (nucleosome)
DNA 1: B2 DNA 1 with G117T, T118C, C119A, A121G, G123C, C125A, A126C
DNA 2: B12 DNA 2 with C29T, T30G, G32C, C34T, T36G, G37A, A38T
modifications: reconstituted with mouse histones H2A, H2B, H3.3 and H4
B14: 116 (nucleosome)
DNA 1: B2 DNA 1 with C119T, A120C, G122A, C124G, A126C
DNA 2: B2 DNA 2 with T28G, G30C, C32T, T34G, G35A
modifications: reconstituted with mouse histones H2A, H2B, H3.3 and H4
B15: 118 (nucleosome)
DNA 1: B2 DNA 1 with A120T, A121T, G122C, G123A, C124A, C125G, A126G, A127C, G129A
DNA 2: B2 DNA 2 with C25T, T27G, T28C, G29C, G30T, C31T, C32G, T33A, T34A
modifications: reconstituted with mouse histones H2A, H2B, H3.3 and H4

Molecular target: NR5A2 wild type;histone octamer (Homo sapiens;, UniProt O00482;C0HKE1;Q6ZWY9;P84244;P62806 1-541;2-130;2-126;2-136;2-103, |)
Assay: SeEN-seq (EMSA of nucleosome library followed by sequencing); 0.8 uM human NR5A2; 20 mM Tris-HCl pH 7.5, 120 mM NaCl, 1 mM MgCl2, 10 uM ZnCl2, 1 mM DTT, 100 ug/ml BSA, room temperature, 30 min; 0.1 uM nucleosome library; high values mean tight binding

Row | Binder | binding signal
1 | B1 | 3.44 log2 enrichment (bound/unbound, relative to Widom 601)
2 | B2 | 0.998 log2 enrichment (bound/unbound, relative to Widom 601)
3 | B3 | 1.13 log2 enrichment (bound/unbound, relative to Widom 601)
4 | B4 | 0.607 log2 enrichment (bound/unbound, relative to Widom 601)
5 | B5 | 0.677 log2 enrichment (bound/unbound, relative to Widom 601)
6 | B6 | 0.664 log2 enrichment (bound/unbound, relative to Widom 601)
7 | B7 | 0.909 log2 enrichment (bound/unbound, relative to Widom 601)
8 | B8 | 4.55 log2 enrichment (bound/unbound, relative to Widom 601)
9 | B9 | 1.01 log2 enrichment (bound/unbound, relative to Widom 601)
10 | B10 | 3.87 log2 enrichment (bound/unbound, relative to Widom 601)
11 | B11 | 4.66 log2 enrichment (bound/unbound, relative to Widom 601)
12 | B12 | 0.896 log2 enrichment (bound/unbound, relative to Widom 601)
13 | B13 | 1.13 log2 enrichment (bound/unbound, relative to Widom 601)
14 | B14 | 1.39 log2 enrichment (bound/unbound, relative to Widom 601)
15 | B15 | 1.08 log2 enrichment (bound/unbound, relative to Widom 601)

Molecular target: mouse Nr5a2 wild type;histone octamer (Mus musculus;, UniProt P45448;C0HKE1;Q6ZWY9;P84244;P62806 1-560;2-130;2-126;2-136;2-103, |)
Assay: SeEN-seq (EMSA of nucleosome library followed by sequencing); 1.2 uM mouse Nr5a2; 20 mM Tris-HCl pH 7.5, 120 mM NaCl, 1 mM MgCl2, 10 uM ZnCl2, 1 mM DTT, 100 ug/ml BSA, room temperature, 30 min; 0.1 uM nucleosome library; high values mean tight binding

Row | Binder | binding signal
16 | B1 | 2.91 log2 enrichment (bound/unbound, relative to Widom 601)
17 | B2 | 1.02 log2 enrichment (bound/unbound, relative to Widom 601)
18 | B3 | 1.34 log2 enrichment (bound/unbound, relative to Widom 601)
19 | B4 | 0.776 log2 enrichment (bound/unbound, relative to Widom 601)
20 | B5 | 0.768 log2 enrichment (bound/unbound, relative to Widom 601)
21 | B6 | 0.599 log2 enrichment (bound/unbound, relative to Widom 601)
22 | B7 | 0.939 log2 enrichment (bound/unbound, relative to Widom 601)
23 | B8 | 3.58 log2 enrichment (bound/unbound, relative to Widom 601)
24 | B9 | 1.41 log2 enrichment (bound/unbound, relative to Widom 601)
25 | B10 | 2.91 log2 enrichment (bound/unbound, relative to Widom 601)
26 | B11 | 3.59 log2 enrichment (bound/unbound, relative to Widom 601)
27 | B12 | 0.869 log2 enrichment (bound/unbound, relative to Widom 601)
28 | B13 | 1.08 log2 enrichment (bound/unbound, relative to Widom 601)
29 | B14 | 2.15 log2 enrichment (bound/unbound, relative to Widom 601)
30 | B15 | 1.4 log2 enrichment (bound/unbound, relative to Widom 601)

Reference: paper PMC11102866, “Nucleosome-bound NR5A2 structure reveals pioneer factor mechanism by DNA minor groove anchor competition”
